# Reference: PubChem BioAssay AID623970 (The Scripps Research Institute Molecular Screening Center, 2012)
# “And” between values parts separate entries of the source, which are not always exact repeats. Identical values can stand only once. The source made the active and inactive calls. Cut-off read from the data, not from the text of the source: active = IC50 below about 90 µM; inactive = the rest.
# Experiment: compound-DNA interaction, SYBR readout – biochemical, fluorescence, artefact control for HCV NS3 helicase inhibitor project, late-stage follow-up (AID 623970)
# Conditions: DNA binding, SYBR dye displacement fluorescence
row,SMILES,IC50
1,Cc1ccc2nc(-c3ccc4nc(-c5ccc(NC(=O)c6ccc(Cl)cc6)cc5)sc4c3)sc2c1S(=O)(=O)O,31 µM (active)
2,Cc1ccc2nc(-c3ccc(NC(=O)c4ccc(NS(=O)(=O)c5ccccc5)cc4)cc3)sc2c1S(=O)(=O)O,> 100 µM (inactive)
3,Cc1ccc2nc(-c3ccc4nc(-c5ccc(N(C)C(=O)c6ccc7ccccc7c6)cc5)sc4c3)sc2c1S(=O)(=O)O,> 100 µM (inactive)
4,Cc1ccc2nc(-c3ccc4nc(-c5ccc(NC(=O)c6ccc(CNC(=O)OCC7c8ccccc8-c8ccccc87)cc6)cc5)sc4c3)sc2c1S(=O)(=O)O,56 µM (active)
5,Cc1ccc2nc(-c3ccc4nc(-c5ccc(NC(=O)c6ccccc6C(F)(F)F)cc5)sc4c3)sc2c1S(=O)(=O)O,> 100 µM (inactive)
6,COc1ccc(NC(=O)Nc2ccc(-c3nc4ccc(-c5nc6ccc(C)c(S(=O)(=O)O)c6s5)cc4s3)cc2)cc1,73 µM (active)
7,Cc1ccc2nc(-c3ccc4nc(-c5ccc(NC(=O)c6ccc7ccccc7c6)cc5)sc4c3)sc2c1S(=O)(=O)O,36 µM (active) and 25 µM (active)
8,CCN(CC)c1ccc(-c2nc3ccc(-c4nc5ccc(C)c(S(=O)(=O)O)c5s4)cc3s2)cc1,26 µM (active)
9,Cc1ccc2nc(-c3ccc4nc(-c5ccc(NC(=O)Nc6ccc(C(F)(F)F)cc6)cc5)sc4c3)sc2c1S(=O)(=O)O,18 µM (active)
10,Cc1ccc2nc(-c3ccc4nc(-c5ccc(NC(=O)c6ccc(Br)cc6)cc5)sc4c3)sc2c1S(=O)(=O)O,30 µM (active)
11,CC(=O)Nc1ccc(-c2nc3ccc(-c4nc5ccc(C)c(S(=O)(=O)O)c5s4)cc3s2)cc1,> 100 µM (inactive)
12,Cc1ccc(NC(=O)Nc2ccc(-c3nc4ccc(-c5nc6ccc(C)c(S(=O)(=O)O)c6s5)cc4s3)cc2)cc1,18 µM (active)
13,Cc1ccc2nc(-c3ccc4nc(-c5ccc(NC(=O)c6cccnc6)cc5)sc4c3)sc2c1S(=O)(=O)O,> 100 µM (inactive)
14,Cc1ccc2nc(-c3ccc4nc(-c5ccc(NC(=O)c6ccc(Cl)c(Cl)c6)cc5)sc4c3)sc2c1S(=O)(=O)O,30 µM (active)
15,CCOc1ccc2c(NNC(=O)c3cnccn3)c3c(nc2c1)CCCC3,> 100 µM (inactive)
16,Cc1ccc2nc(-c3ccc(N)cc3)sc2c1S(=O)(=O)O,> 100 µM (inactive)
17,CN1CCN(Cc2cc(CN3CCN(C)CC3)c(O)c(=O)c(CN3CCN(C)CC3)c2)CC1,72 µM (active)

row,SMILES,IC50
1,Cc1ccc2nc(-c3ccc4nc(-c5ccc(NC(=O)c6ccc(C(F)(F)F)cc6)cc5)sc4c3)sc2c1S(=O)(=O)O,29 µM (active)
2,Cc1ccc2nc(-c3ccc4nc(-c5ccc(NC(=O)c6ccc(C(C)(C)C)cc6)cc5)sc4c3)sc2c1S(=O)(=O)O,16 µM (active)
3,NS(=O)(=O)c1ccc2nc(NC(=O)c3ccc4ncsc4c3)sc2c1,> 100 µM (inactive)
4,Cc1ccc2nc(-c3ccc4nc(-c5ccc(NC(=S)Nc6ccccc6)cc5)sc4c3)sc2c1S(=O)(=O)O,30 µM (active)
5,Cc1ccc2nc(-c3ccc4nc(-c5ccc(NC(=O)c6ccc(NC(=O)OCC7c8ccccc8-c8ccccc87)cc6)cc5)sc4c3)sc2c1S(=O)(=O)O,6 µM (active)
6,Cc1ccc2nc(-c3ccc4nc(-c5ccc6nc(-c7ccc(N)cc7)sc6c5)sc4c3)sc2c1S(=O)(=O)O (tested in a mixture with another compound),43 µM (active)
7,Cc1ccc2nc(-c3ccc(NC(=O)c4ccc(NC(=O)c5ccccc5)cc4)cc3)sc2c1S(=O)(=O)O,> 100 µM (inactive)
8,COc1cccc2c(=O)c3cc(Cl)cc(C(=O)Nc4cc(Cl)ccn4)c3[nH]c12,> 100 µM (inactive)
9,Cc1ccc2nc(-c3ccc(NC(=O)c4ccc(NC(=O)Nc5ccccc5)cc4)cc3)sc2c1S(=O)(=O)O,> 100 µM (inactive)
10,Cc1ccc2nc(-c3ccc(NC(=O)c4ccc(NC(=O)c5ccc(NC(=O)OCC6c7ccccc7-c7ccccc76)cc5)cc4)cc3)sc2c1S(=O)(=O)O,> 100 µM (inactive)
11,Cc1ccc2c(sc(-c3ccc4c(c3)sc(-c3ccc5c(c3)sc(-c3ccc(N(C)C)cc3)[n+]5C)[n+]4C)[n+]2C)c1S(=O)(=O)O (tested in a mixture with another compound),61 µM (active)
12,Cc1ccc2nc(-c3ccc4nc(-c5ccc(NC(=O)c6ccc(C(F)(F)F)c(F)c6)cc5)sc4c3)sc2c1S(=O)(=O)O,28 µM (active)
13,Cc1ccc2nc(-c3ccc4nc(-c5ccc(NC(=O)c6cccc(Cl)c6)cc5)sc4c3)sc2c1S(=O)(=O)O,> 100 µM (inactive)
14,Cc1ccc2nc(-c3ccc(NC(=O)c4ccc(NC(=O)OCC5c6ccccc6-c6ccccc65)cc4)cc3)sc2c1S(=O)(=O)O,> 100 µM (inactive)
15,Cc1ccc2nc(-c3ccc4nc(-c5ccc(NC(=O)c6ccc7nc(-c8ccc(NC(=O)OCC9c%10ccccc%10-c%10ccccc%109)cc8)sc7c6)cc5)sc4c3)sc2c1S(=O)(=O)O,22 µM (active)
16,Cc1ccc2nc(-c3ccc(NC(=O)c4ccc(NC(=O)c5ccc(N)cc5)cc4)cc3)sc2c1S(=O)(=O)O,> 100 µM (inactive)
17,Cc1ccc2nc(-c3ccc4nc(-c5ccc(NC(=O)c6cccc7ccccc67)cc5)sc4c3)sc2c1S(=O)(=O)O,30 µM (active)
